According to PubChem BioAssay (NCI):
This is part of a sample that, as a whole, favours compounds with a hit. Of some 79,000 tested, about 15% had one in any assay. Values without a mark were called inactive. Activity calls are given as the source filed them. Cut-off read from the data, not from the text of the source: active = growth inhibition above about 70%; inactive = the rest.

How the values were obtained:
[1] = NCI Yeast Anticancer Drug Screen. Data for the rad50 strain (AID 155);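 note: 0% = growth of vehicle-only cultures of the same strain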; conditions: S. cerevisiae rad50 strain growth inhibition; at 50.0 µM; hits give high values
Method in brief: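 Growth of the mutant yeast was measured after compound exposure and referenced to vehicle-treated cultures.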

[2] = NCI Yeast Anticancer Drug Screen. Data for the mec2-1 strain (AID 157); conditions: S. cerevisiae mec2-1 strain, at 50.0 µM, hits give high values
Method in brief: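 Strain: mec2-1 (DNA repair/cell cycle alteration). Compound exposure, then growth measured; inhibition expressed relative to vehicle.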

[3] = NCI Yeast Anticancer Drug Screen. Data for the sgs1 mgt1 strain (AID 161);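 note: 0% = growth of cultures given vehicle only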; conditions: S. cerevisiae sgs1 mgt1 strain, at 50.0 µM, hits give high values
Method in brief: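 Mutant yeast exposed to compound; growth scored against vehicle-only wells.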

[4] = NCI Yeast Anticancer Drug Screen. Data for the cln2 rad14 strain (AID 165);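 note: 0% = growth equal to vehicle treated cultures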; conditions: S. cerevisiae cln2 rad14 strain, at 50.0 µM, hits give high values
Method in brief: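 Compounds are applied to the cln2 rad14 yeast strain, and growth is then compared with that of vehicle-treated cultures to give inhibition.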

[5] = NCI Yeast Anticancer Drug Screen. Data for the bub3 strain (AID 167); conditions: S. cerevisiae bub3 mutant strain, at 50.0 µM, hits give high values
Method in brief: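 Whole-cell yeast assay. The mutant strain was incubated with compounds, and growth inhibition was determined by comparison with vehicle-treated cells.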

[6] = NCI Yeast Anticancer Drug Screen. Data for the mlh1 rad18 strain (AID 175); conditions: S. cerevisiae mlh1 rad18 strain growth inhibition; at 50.0 µM; hits give high values
Method in brief: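 Read-out is yeast growth inhibition, calculated against vehicle-only controls. The compound was applied to a strain engineered with DNA damage repair alterations.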

Row | Compound | growth inhibition [1] | growth inhibition [2] | growth inhibition [3] | growth inhibition [4] | growth inhibition [5] | growth inhibition [6] [%]
1 | O=C(O)c1c(O)ccc(O)c1C(=O)O | -38.5% | -30.8% | -29.7% | -21.1% | -8.8% | –
2 | COc1cc(-c2cc(=O)c3c(O)c(OC)c(OC)c(OC)c3o2)ccc1O | 23.4% | 10.2% | -14.8% | 28.4% | 13.1% | –
3 | N.N.N.N.N.O=C([O-])c1nn[n-]n1.[Cl-].[Co+3] | -0.8% | -1.1% | 7.15% | 23.4% | 3.75% | –
4 | CCCc1cccc[n+]1CC(=O)c1ccccc1 | 5.65% | 11.1% | 4.95% | -51.5% | 25.4% | –
5 | c1csc(-c2sc(-c3ccsc3)cc2Cc2ccsc2)c1 | -23.1% | -20.1% | -32.9% | -14.4% | -26.6% | –
6 | CC1=CC(=O)C(=CN2C(=O)/C(=C\c3cccnc3)NC2=S)C(=O)O1 | -21.2% | -12.2% | -18.9% | -20.1% | -3.7% | –
7 | CC(C)(C)N/N=C(\C(=O)Nc1cccc(Cl)c1)C1C(=O)Nc2ccccc2S1=O (stereo unspecified) | -31.1% | -43.8% | -24.6% | 10.7% | -11.2% | –
8 | CC(=O)OC1C(C2COCO2)OCOC1C1COCO1 (stereo unspecified) | -3.3% | -7.15% | 3.5% | -16.6% | -6.65% | –
9 | O/N=C1\CCn2cccc21 | -12.1% | 15.1% | -18.2% | 0.25% | 19.4% | –
10 | CCCCCCCCCCCCOc1ccc(C(C)(C)C)cc1 | -12.2% | -12.8% | -22.1% | 7.85% | -36.8% | –
11 | COc1cc(NC(=O)Nc2cccc(C(C)=O)c2)c(OC)cc1Cl | -10.5% | 11% | 0.75% | -14.4% | 6.35% | –
12 | COc1ccccc1/C=C/C(=O)N1CCC2(CC1)C(=O)N(C)CN2c1ccccc1 | -16% | 8.45% | -17.3% | -15.1% | -0.35% | –
13 | Cc1nn(C(=O)c2cccnc2)c(-c2ccccc2)c1N=Nc1ccc(C(=O)O)cc1 | -16.5% | 11.2% | 4.65% | 29.4% | -2.8% | –
14 | CCCC(=O)/C=C\c1ccccc1 | 21.6% | -3.7% | 6.55% | -61.9% | 3.2% | –
15 | Cc1cccc(Nc2nc(NNC(=O)Cc3ccccc3)nc(NNC(=O)c3ccncc3)n2)c1 | 17.4% | -12.9% | 42.2% | 33.4% | 22.6% | –
16 | CCOc1ccccc1C=Nc1cc(C(C)C)c(O)cc1C | -10.2% | -17.2% | 5.6% | -4.6% | 0.85% | –
17 | O=[N+]([O-])c1ccc(S(=O)(=O)N/N=C/c2cccc3ccccc23)cc1 | 6.6% | -1.25% | 17.1% | -15.8% | -0.3% | –
18 | C[C@]12CCC(=O)C=C1CC[C@@H]1[C@@H]2[C@@H](O)C[C@@]2(C)[C@H]1CC[C@]2(O)C(=O)CO | 12.7% | 2.25% | -31.6% | 7% | -30.1% | –
19 | Nc1cc2c(cc1Br)-c1c(C(=O)O)cccc1C2=O | -20% | 9.3% | -2.4% | 7.1% | 11.2% | –
20 | COc1ccc(N2C(=O)C3c4[nH]c5ccccc5c4C4CCCCCCCCCCC4C3C2=O)cc1 (stereo unspecified) | 9.95% | -19.6% | -3.2% | -65.3% | -26.4% | –
21 | O=c1oc2ccc3ccccc3c2c(-c2ccc(O)cc2)c1-c1ccccc1 | 98.7% (active) | 98.5% (active) | 98.9% (active) | 97.2% (active) | 98.2% (active) | –
22 | O=[N+]([O-])c1cccc(Cc2nncc3ccccc23)c1 | 4.15% | 35.9% | 17.6% | 0.05% | 44.5% | –
23 | COc1cc(/C=C2\CCC(CN(C)C)C2=O)ccc1OC(=O)c1ccccc1 (stereo unspecified) | 86.6% (active) | 91.1% (active) | 86% (active) | 89.1% (active) | 85.2% (active) | –

Row | Compound | growth inhibition [1] | growth inhibition [2] | growth inhibition [3] | growth inhibition [4] | growth inhibition [5] | growth inhibition [6] [%]
24 | C(=N\N1CCN(/N=C/c2ccc(OCc3ccccc3)cc2)CC1)/c1ccc(OCc2ccccc2)cc1 | -12.6% | -3.95% | 7.65% | -19.4% | 0.2% | –
25 | Cc1ccc(S(=O)(=O)Oc2cccc(Br)c2)cc1 | 8.25% | -1.25% | 21.9% | -17.4% | -1.1% | –
26 | CC(C)=CC1C(COCc2cc3c(cc2Br)OCO3)C1(C)C (stereo unspecified) | -12.3% | -9.45% | 3% | -34.2% | -7.05% | –
27 | CN(C)c1ccc2[nH]cc(C(=O)O)c(=O)c2c1 | 4.15% | 6.6% | 10.3% | -1.05% | 28.8% | –
28 | CNC(=O)OCc1c(-c2ccccc2)c(-c2ccccc2)n(C)c1COC(=O)NC | 37.6% | 22.5% | 51.7% | 15.8% | 33.2% | –
29 | CCOC(=O)O/C(C)=C\c1ccccc1Cl | 0.4% | -1.15% | -7.75% | 7.75% | -5.85% | –
30 | CCOCCOC(=O)C1CCCC1=O (stereo unspecified) | -5.25% | -11.3% | -34.9% | -10.1% | -11.2% | –
31 | CC[N+](C)(CC)CCOC(=O)C(c1ccccc1)C(O)C1CCCCC1 (stereo unspecified) | 29.8% | -5.45% | 3.8% | 17.3% | -0.3% | –
32 | CCCCNC(=O)CC(C)C(=O)O (stereo unspecified) | 2.8% | -1.35% | -6.1% | -20.8% | -1.55% | –
33 | O=C(NCCN1CCCC1)Nc1ccccc1Cl | 4.6% | 27.2% | -0.8% | -10.1% | 34.1% | –
34 | CCCCCCCSC#N | -7.6% | 20.9% | -1.9% | -22.4% | 9.75% | –
35 | CC1CNC(=O)C(=O)N1 (stereo unspecified) | -14.7% | -1.8% | 1.75% | -13.4% | -10.9% | –
36 | CCc1cc(CCC(=O)Nc2ccccc2[N+](=O)[O-])[nH]c(=S)n1 | -10.6% | -20.8% | 11.3% | 12% | -14.3% | –
37 | CC(=O)Nc1ccc(S(=O)(=O)[N-]C2C(=O)c3ccccc3C(=O)C2[n+]2ccccc2)cc1 (stereo unspecified) | 25.4% | 23.1% | 28% | -0.35% | 27.8% | –
38 | CC(C)(CO)NCC(O)CS(=O)(=O)O (stereo unspecified) | -30.8% | -16.6% | -9% | -61% | 4.25% | –
39 | CCCCCC(=O)Nc1ccccc1 | 4.95% | -6.3% | 1.7% | -29.4% | -10.9% | –
40 | NNC(=O)CC(N)C(=O)O (stereo unspecified) | 9% | 4.4% | -4.2% | -20.7% | 1.15% | –
41 | O=C(O)c1ccc(Cl)cc1CC(Cl)(Cl)Cl | 3.55% | 25.5% | 15.1% | 24.5% | 21.1% | 17.1
42 | CCOC(=O)C(C#N)C1(O)C(=O)Nc2ccccc21 (stereo unspecified) | -4.65% | -5% | -6.7% | 3.8% | 0.55% | 10.2
43 | CC(C)(C)OC(=O)N1CCCC1C(=O)NCCNc1ccc(NCCNC(=O)C2CCCN2C(=O)OC(C)(C)C)c2c1C(=O)c1ccccc1C2=O (stereo unspecified) | 13.8% | 13.4% | 21.4% | 52.4% | 2.35% | -25
44 | COC(=O)c1cccc(C(=O)CC(=O)c2ccccc2)c1 | 18.6% | 12.7% | 8.1% | 12.3% | 11.2% | 11.6
45 | CN(C)CCOc1c(Cc2ccccc2)ccc2cccnc12 | -1.65% | 5.15% | 3.05% | -2.9% | 1% | 5.05
46 | COC(=O)/C=C(C)/C=C/C1OC(C)OCC1O (stereo unspecified) | 7.55% | 2.3% | -3.65% | -8.55% | -5.45% | 5.5
